Compound activity (PubChem)
In the library only some 10% were active in any assay of this set; here they are far more common.
ALOX12 inhib: blocks human 12-lipoxygenase activity; purified 12-hLO, xylenol orange hydroperoxide absorbance; AID 1452; P18054; Potency, µM (top dose mostly 57.1 µM), for inactives: at the top dose activity change, negative = inhibition, most hits filed as inhibitors; 150,000 tested, 0.12% active; active = well fitted inhibition curve with a large enough effect; inconclusive = small, poorly fitted or top-dose-only effect; note: potency is the fitted concentration of half-maximal effect; nearly all actives have a fitted effect of over 55% in size
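Xylenol orange chromogenic assay: hydroperoxide from 12hLO oxidises Fe(II), giving red-shifted Fe(III)-XO absorbance. Conditions: 150 nM enzyme, 40 uM arachidonic acid, 25 mM Hepes pH 7.0, 0.01% Triton X-100, 30 min, room temperature.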
PNC inhibitor: inhibitors of perinucleolar compartment assembly; PC3M PTB-GFP, PNC prevalence imaging, 16 h; hits give low values; activity change (PNC), negative = inhibition, % at 10 µM; 140,000 tested, 3.1% active; AID 2417;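 active = readout at or below -70, meaning at least 70% loss of cells showing the perinucleolar compartment, a nuclear body marking cancer cells; inconclusive = readout between -30 and a set limit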;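 note: plate controls were DMSO wells for no effect and camptothecin positive control wells for full effect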
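PC3M cells stably expressing PTB-GFP, 750–1000 cells/well, treated 16 h at 37 °C with compound (23 nl of library stock), in duplicate. After paraformaldehyde fixation and Hoechst stain, imaged at 20x; PNC prevalence scored by image analysis.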
ALDH1A1 inh: ALDH1A1 (human) enzyme inhibition | Purified ALDH1A1, NADH fluorescence, propionaldehyde substrate | Potency, µM (highest dose often 75.3 µM), inactives show at the top dose activity, negative = inhibition, actives largely listed as inhibitors | 220,000 tested, 7.3% active;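 note: potency is the fitted concentration of half-maximal effect; plate controls were no enzyme wells and a reference inhibitor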
Target sequence (P00352 whole entry, looked up): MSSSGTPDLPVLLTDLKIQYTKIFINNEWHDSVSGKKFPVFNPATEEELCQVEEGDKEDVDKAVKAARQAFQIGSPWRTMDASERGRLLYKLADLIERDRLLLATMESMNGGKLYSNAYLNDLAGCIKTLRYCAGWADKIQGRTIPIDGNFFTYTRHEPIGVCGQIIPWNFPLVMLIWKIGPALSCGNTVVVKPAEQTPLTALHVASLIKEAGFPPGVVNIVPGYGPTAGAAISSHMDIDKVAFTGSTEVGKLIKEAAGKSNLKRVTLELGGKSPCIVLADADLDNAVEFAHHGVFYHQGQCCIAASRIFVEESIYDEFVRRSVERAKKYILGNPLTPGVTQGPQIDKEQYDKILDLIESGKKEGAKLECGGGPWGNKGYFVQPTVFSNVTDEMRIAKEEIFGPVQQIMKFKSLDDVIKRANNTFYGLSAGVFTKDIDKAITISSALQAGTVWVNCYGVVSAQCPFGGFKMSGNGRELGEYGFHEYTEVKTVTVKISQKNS
Lamin A splicing: LMNA splicing modulation. HeLa LMNA splicing GFP/RFP minigene ratio, 48 h. Potency, µM (titrated, usually from 46.1 µM), for the others: at the top dose ratio change, negative = inhibition, usual class: inhibitors. 200,000 tested, 0.01% active. AID 1487; active = well fitted inhibition curve with a large enough effect in the signal ratio, with a control signal flat, not every such curve was filed as active; inconclusive = small, poorly fitted or top-dose-only effect, or effect the other way, or a change in a side signal; the % refers to the signal ratio; note: potency is the fitted concentration of half-maximal effect
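Read-out is the ratio of GFP to DsRed2 object intensity, acquired by 488 nm laser-scanning cytometry on HeLa lamin A-EGFP minigene reporter cells. Compound incubation 48 hrs at 37 °C in Opti-MEM with 2% FBS; DMSO 0.5% final.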
HPGD inh: blocks human HPGD enzyme activity; purified HPGD, NADH fluorescence kinetic, PGE2 substrate; Potency, µM, for the others: at the highest dose activity change, negative = inhibition, most hits filed as inhibitors; 150,000 tested, 4.3% active; note: potency is the fitted concentration of half-maximal effect
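20 nM HPGD preincubated 15 min at room temperature with compound in 50 mM Tris-HCl pH 8, 0.01% Tween 20. Started with 1 mM NAD+ and 30 uM prostaglandin E2; NADH fluorescence (360/450 nm) read 5 times over 30-s intervals, last minus first.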
Starred values were filed as active, the others as inactive; [ ] = remark or other dose. Unless noted, calls come from the whole dose curve; as a rule, active = well fitted inhibition curve with a large enough effect (not every such curve was filed as active); inconclusive = small, poorly fitted or top-dose-only effect, or another doubt; inactive = no such curve, though single readings can be large or run the other way. Unless noted, % is set by controls: 0 for no effect and ±100 for the full control effect.

Results for Cc1ccc(S(=O)(=O)N(C)C)cc1NC(=O)c1cccnc1Oc1ccccc1 ?
ALDH1A1 inh: 28µM*; Lamin A splicing: 1%[46 µM]

Results for O=C(O)/C=C/C(=O)NCCNc1ncc(C(F)(F)F)cc1Cl ?
ALDH1A1 inh: 28µM*; Lamin A splicing: -2%[9.22 µM]

What do the screens show for `CC1=NN(c2ccccc2)C(=O)/C1=C\c1c(C)[nH]n(-c2ccccc2)c1=O`?
ALOX12 inhib: -2%; PNC inhibitor: 20; ALDH1A1 inh: -2%; Lamin A splicing: 18%; HPGD inh: -16%

What do the screens show for `O=C(Cn1c(-c2ccccc2)noc1=O)N1CCC(Cc2ccccc2)CC1`?
ALDH1A1 inh: 1%

Results for COC(=O)c1ccc(COC(=O)c2ccc(N(C)C)cc2)cc1 ?
ALOX12 inhib: -5%; PNC inhibitor: -13; ALDH1A1 inh: 25µM*; Lamin A splicing: 2%; HPGD inh: inconclusive

Results for Nc1nnc(-c2ccc(Cl)c([N+](=O)[O-])c2)s1 ?
ALDH1A1 inh: 28µM*

What do the screens show for `Cc1cc2cc(CNC(=O)CC(C)C)ccc2n1C`?
ALOX12 inhib: 1%; PNC inhibitor: 35; ALDH1A1 inh: 1%; Lamin A splicing: 6%; HPGD inh: 2.2µM*

How did O=C(Oc1ccc(N(Cc2cccs2)C2=NS(=O)(=O)c3ccccc32)cc1)c1ccc(Cl)cc1 do in these assays?
ALOX12 inhib: 0%; PNC inhibitor: 15; ALDH1A1 inh: 22µM*; Lamin A splicing: -3%; HPGD inh: -21%

Results for CCOC(=O)[C@]1(C(NC(=O)OC)c2ccco2)CCCC1=O (some centres not stated) ?
ALDH1A1 inh: -3%[13.5 µM]

Results for COc1ccc(CN2C(=O)c3cccnc3C2Nc2ccc(OC)c(Cl)c2)cc1 (configuration not stated) ?
ALOX12 inhib: -11%; PNC inhibitor: -5; ALDH1A1 inh: -4%; Lamin A splicing: 5%; HPGD inh: -29%

Results for NCCCC(N)CC(=O)NCC1NC(=O)C(CO)NC(=O)C(N)CNC(=O)C(C2CCN=C(N)N2)NC(=O)/C(=C\NC(N)=O)NC1=O (configuration not stated) ?
ALOX12 inhib: 1%; ALDH1A1 inh: 1%; HPGD inh: 1%

Results for c1ccc2c(NCCN3CCOCC3)nc(-c3ccc4c(c3)OCO4)nc2c1 ?
ALDH1A1 inh: 1%; Lamin A splicing: -14%

How did CC(C)(C)NC[C@@H](O)COc1ccccc1C1CCCC1 do in these assays?
ALOX12 inhib: -2%[25.6 µM]; ALDH1A1 inh: -5%[20.9 µM]; Lamin A splicing: inconclusive; HPGD inh: -1%

How did COCCNC(=O)Cn1cc(S(=O)(=O)Cc2ccccc2Cl)c2ccccc21 do in these assays?
Lamin A splicing: 13%[46 µM]

Results for COc1ccc(C2=NOC(Cn3c(Cc4ccc(Cl)cc4)nc4c3c(=O)n(C)c(=O)n4C)C2)cc1 (configuration not stated) ?
ALOX12 inhib: 0%; PNC inhibitor: -108*; ALDH1A1 inh: inconclusive; Lamin A splicing: -8%; HPGD inh: inconclusive

How did CCC(=O)OCC(=O)[C@@]1(OC(=O)CC)[C@@H](C)C[C@H]2[C@@H]3CCC4=CC(=O)C=C[C@]4(C)[C@@]3(F)[C@@H](O)C[C@@]21C do in these assays?
ALOX12 inhib: -1%[0.00818 µM]; ALDH1A1 inh: -1%; HPGD inh: -6%

How did O=C(c1ccco1)N1CCCN(C(=O)c2ccco2)CC1 do in these assays?
ALOX12 inhib: -3%; PNC inhibitor: 19; ALDH1A1 inh: 1%; Lamin A splicing: -2%; HPGD inh: -5%

What do the screens show for `Clc1ccc(OCCCNCc2ccccc2)c(Br)c1`?
ALOX12 inhib: -5%; PNC inhibitor: -89*; ALDH1A1 inh: -9%; Lamin A splicing: inconclusive; HPGD inh: -10%

What do the screens show for `O=C(O)C(Oc1ccc2ccc(=O)oc2c1)c1ccccc1` (configuration not stated)?
ALDH1A1 inh: inconclusive; HPGD inh: -14%

What do the screens show for `CCC1=C/C(=C/N(C)c2ccccc2)C(=O)S1`?
ALOX12 inhib: -9%; PNC inhibitor: 4; ALDH1A1 inh: 25µM*; Lamin A splicing: -2%; HPGD inh: 22µM*
